Data on 29 compounds can be found in PubChem BioAssay (Tox21).

A short description of test [1]: qHTS assay to identify small molecule antagonists of the estrogen related receptor (ERR) signaling pathway from Tox21 library - cell viability counter screen (AID 1224834). Also: nearly all actives have a fitted effect of over 30% in size. Also: potency is read from the fitted curve at half-maximal effect. The procedure, abridged:
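Fluorescence from CellTiter-Fluor gives the viability read-out, taken 30 min after reagent addition. Before that, ERR cells seeded 6 h earlier were incubated with compounds for 17.5 h at 37 C.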
(qHTS replaces the single test concentration by a dilution series.)

Test [2] is described as follows: qHTS assay to identify small molecule agonists of the constitutive androstane receptor (CAR) signaling pathway - cell viability counter screen (AID 1224836). Also: nearly all actives have a fitted effect of over 45% in size. Also: potency is read from the fitted curve at half-maximal effect. Summed up: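 Compound titrations (15 concentrations) went onto HepG2-CYP2B6-hCAR cells 4 h after seeding, alongside PK11195 at a final 0.75 uM; a 23 h, 37 C/5% CO2 incubation preceded CellTiter-Fluor viability measurement.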

Test [3] can be described thus: qHTS assay to identify small molecule antagonists of the constitutive androstane receptor (CAR) signaling pathway - cell viability counter screen (AID 1224837). Also: nearly all actives have a fitted effect of over 45% in size. Also: potency is read from the fitted curve at half-maximal effect. Summed up: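 HepG2-CYP2B6-hCAR cells, 2500/well, 4 hr pre-incubation; compound titration, 15 conc.; CITCO 50 nM final; 23 hr, 37 C/5% CO2; CellTiter-Fluor, fluorescence intensity.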
Test [4] deals with Nuclear receptor subfamily 1 group I member 3 (Homo sapiens) (UniProt Q14994). Put plainly: qHTS assay to identify small molecule agonists of the constitutive androstane receptor (CAR) signaling pathway (AID 1224839).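 Also: HepG2 cells stably carrying human CAR and a CYP2B6 luciferase reporter; series mostly up to about 92 µM; nearly all actives have a fitted effect of over 15% in size.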 Summed up: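 In this screen, CAR-driven CYP2B6 promoter activity is measured by luminescence in HepG2-CYP2B6-hCAR cells after 24 h with test compounds and 0.75 uM PK11195 (final concentration).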

Test [5] is described as follows: qHTS assay to identify small molecule antagonists of the estrogen related receptor signaling pathway with the pleiotropic PPARgamma coactivator (PGC) from Tox21 10K library - cell viability counter screen (AID 1224840; active = well fitted cell-killing curve with a large enough effect in the repeat runs, not every such curve was filed as active; also: nearly all actives have a fitted effect of over 40% in size; also: potency is read from the fitted curve at half-maximal effect). The procedure, abridged: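 PGC/ERR cells, 2,000/well; 6 h pre-incubation 37 C/5% CO2; cpd in DMSO via pin tool; 17.5 h 37 C; CellTiter-Fluor, 30 min; fluorescence.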

The target in test [6] is Nuclear receptor subfamily 1 group I member 3 (Homo sapiens) (UniProt Q14994). Put plainly: qHTS assay to identify small molecule antagonists of the constitutive androstane receptor (CAR) signaling pathway (AID 1224838).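 Also: HepG2 cells stably expressing hCAR with CYP2B6 luciferase reporter stimulated by CITCO; nearly all actives have a fitted effect of over 40% in size.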 Summed up: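 HepG2-CYP2B6-hCAR cells; 4 h pre-incubation; cpd (15 conc) + CITCO 50 nM final; 24 h, 37 C/5% CO2; ONE-Glo, luminescence.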
Test [7] is described as follows: qHTS assay to identify small molecule antagonists of the estrogen related receptor signaling pathway with the pleiotropic PPARgamma coactivator (PGC) from Tox21 10K library (AID 1224841; call rule not given here; also: actives are mostly falling curves and most rising ones were filed inactive; nearly all actives have a fitted effect of over 50% in size; also: potency is read from the fitted curve at half-maximal effect). The procedure, abridged: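 PGC/ERR cell line, 2,000 cells/well; 6 h pre-incubation 37 C/5% CO2; compounds (DMSO) pinned in; 18 h, 37 C; One-Glo, 30 min RT; luminescence.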
The nature of test [8]: qHTS assay to identify small molecule agonists of the estrogen related receptor signaling pathway with the pleiotropic PPARgamma coactivator (PGC) from Tox21 10K library (AID 1224842). Also: nearly all actives have a fitted effect of over 15% in size. Summed up:
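Luminescence from One-Glo (30 min, room temperature) measured after PGC/ERR cells had 18 h at 37 C with pinned compound (23 nL in DMSO). Cells had been seeded at 2,000 per well and pre-incubated 6 h.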

The target in test [9] is Luciferin 4-monooxygenase (Photinus pyralis) (UniProt P08659). Nature of the test: qHTS assay to identify small molecule inhibitors of firefly luciferase (AID 1224835). Also: nearly all actives have a fitted effect of over 25% in size. Also: potency is read from the fitted curve at half-maximal effect. Summed up: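 Inhibition of purified Photinus luciferase is measured by luminescence. Substrate levels (D-luciferin, ATP) sit at their KM values. Each compound is tested in a concentration series.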

“And” between values parts separate entries of the source, which are not always exact repeats. Equal entries are not always repeated. Results filed as inconclusive are left out. Where a structure was tested more than once in an assay, its records may differ in their call. The source made the active and inactive calls. Unless noted, calls follow the shape of the dose curve; as a rule, active = well fitted curve in the direction sought with a large enough effect in the repeat runs; inconclusive = weak or mixed curves; inactive = no such curve, though single readings can be large; an effect the other way counts as inactive or inconclusive.

Luciferin 4-monooxygenase (Photinus pyralis), sequence (P08659 whole entry, looked up): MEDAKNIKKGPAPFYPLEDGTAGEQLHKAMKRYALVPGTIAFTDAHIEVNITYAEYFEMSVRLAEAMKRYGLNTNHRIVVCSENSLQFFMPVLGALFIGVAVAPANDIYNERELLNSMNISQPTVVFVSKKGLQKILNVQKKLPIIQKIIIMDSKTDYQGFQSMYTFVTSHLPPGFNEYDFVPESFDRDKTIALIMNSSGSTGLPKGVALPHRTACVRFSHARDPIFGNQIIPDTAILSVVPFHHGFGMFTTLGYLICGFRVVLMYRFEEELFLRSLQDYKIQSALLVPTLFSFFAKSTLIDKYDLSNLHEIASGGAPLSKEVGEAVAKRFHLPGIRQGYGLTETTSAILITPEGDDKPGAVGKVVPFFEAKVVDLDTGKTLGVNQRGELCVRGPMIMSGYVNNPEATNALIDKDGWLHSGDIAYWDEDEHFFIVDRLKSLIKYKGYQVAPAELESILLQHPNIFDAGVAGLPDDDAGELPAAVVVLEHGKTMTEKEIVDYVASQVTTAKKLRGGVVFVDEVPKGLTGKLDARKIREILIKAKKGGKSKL
Nuclear receptor subfamily 1 group I member 3 (Homo sapiens), sequence (Q14994 whole entry, looked up): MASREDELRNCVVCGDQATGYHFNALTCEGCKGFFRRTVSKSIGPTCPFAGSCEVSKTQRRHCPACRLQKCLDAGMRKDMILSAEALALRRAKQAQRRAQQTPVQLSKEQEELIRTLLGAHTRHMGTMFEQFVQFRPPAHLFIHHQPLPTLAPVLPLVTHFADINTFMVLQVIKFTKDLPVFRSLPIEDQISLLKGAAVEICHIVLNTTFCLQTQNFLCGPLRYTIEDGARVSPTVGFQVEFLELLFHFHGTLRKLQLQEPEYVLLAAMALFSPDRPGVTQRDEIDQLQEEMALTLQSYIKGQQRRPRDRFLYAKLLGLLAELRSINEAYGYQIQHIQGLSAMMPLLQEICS

For `C[Si]1(C)O[Si](C)(C)O[Si](C)(C)O[Si](C)(C)O1`, the Potency result in test [1], in [2], in test [3], in test [4] and in test [5] was “inactive” in each case.
With `O=C(O)CCCCCCCCC(=O)O`, the Potency result in test [1], in test [2], in test [3], in [5] and in [7] was “inactive” in each case. For the same compound, the outcome in [6] and in test [8] was inactive.
For the compound `CCCCCCCCCCN`, the Potency entry in test [9], in [2], in test [3], in [4] and in test [5] was “inactive” in each case. For the same compound, the compound was called inactive in [6].
`COCCOC(=O)c1ccccc1C(=O)OCCOC`: the Potency result in test [9], in [2], in [3], in [4] and in test [5] was “inactive” in each case. For the same compound, the compound was called inactive in test [6].
In the case of `O=S(=O)(O)c1ccccc1`, the Potency result in test [1], in test [2], in test [3], in [5] and in [7] was “inactive” each time. The result in test [8] was inactive.
For `CC(C)CC(C)O` (configuration not stated), the Potency entry in test [1], in [2], in [3] and in test [5] was “inactive” each time.
In the case of `O=C(O)Cn1c(=O)n(Cc2ccc(Br)cc2F)c(=O)c2ccc(Cl)cc21`, the Potency entry in [1], in [2], in test [3], in test [4], in test [5] and in test [7] was “inactive” throughout. The compound was classed as inactive in test [6] and in [8].
For the compound `CC(C)c1cccc(C(C)C)c1`, the Potency result in test [1], in [2], in test [3], in test [5] and in test [7] was “inactive” throughout. In addition, in test [8], the call was inactive.
As for `CCc1ccccc1CC`, the Potency result in test [1], in [9], in [2], in [3], in test [5] and in [7] was “inactive” in each case. For the same compound, the result in test [8] was inactive.
For `CCCCCCCO`, the Potency entry in [1], in [2], in test [3], in [4] and in test [5] was “inactive” throughout. The compound was called inactive in test [6].
With `CN(C)c1ccc(O)c2c1C[C@H]1C[C@H]3[C@H](N(C)C)C(=O)C(C(N)=O)=C(O)[C@@]3(O)C(=O)C1=C2O`, the Potency result in [9], in [2], in [3] and in [5] was “inactive” in each case. Besides, in test [6], the result was inactive.
Turning to `COc1ccc(N)c(C)c1`, the Potency result in test [1], in [2], in test [3] and in test [5] was “inactive” each time.
Regarding `O=C1c2ccccc2CCc2ccccc21`, the Potency entry in test [1], in test [2], in [3], in test [5] and in [7] was “inactive” throughout. Further, the outcome in [6] and in test [8] was inactive.
Consider `O=C(O)c1ccc(C(=O)O)c(C(=O)O)c1`, for which the Potency entry in test [1], in [2], in [3], in test [5] and in test [7] was “inactive” throughout. Further, in test [8], the call was inactive.
In the case of `C=Cc1ccc(C)cc1`, the Potency result in [1], in test [2], in test [3] and in [5] was “inactive” in each case. Moreover, in test [6], the result was inactive.
`CNC(=S)N(C)C`: the Potency result in test [1], in [2], in test [3] and in test [5] was “inactive” in each case.
`O=C(O)c1ccc(S(=O)(=O)N(Cl)Cl)cc1`: the Potency entry in [1], in [2], in test [3] and in test [5] was “inactive” throughout.
Turning to `CCCCOC(=O)c1ccc(N)cc1`, the Potency entry in test [1], in test [2], in [3] and in test [5] was “inactive” in each case.
`O=C(O)/C=C/C(=O)O`: the Potency entry in test [9], in test [2] and in [3] was “inactive” throughout.
As for `O=S(=O)(O)c1ccc(N=Nc2c(O)ccc3cc(S(=O)(=O)O)ccc23)cc1`, the Potency is 30.8 µM (active) and 54.5 µM (active) in [1]; 54.7 µM (active) and 30.6 µM (active) in test [2]; 54.7 µM (active) and 27.3 µM (active) in [3]; 48.6 µM (active) in test [5]; 27.4 µM (active) and inactive in test [7]. Besides, in test [4], the Potency entry was “inactive”. The call in [8] was inactive.
On to `CNC(=O)Oc1ccc2c(c1)[C@]1(C)CCN(C)[C@@H]1N2C`, for which the Potency entry in test [1], in test [2], in test [3], in test [4] and in [5] was “inactive” each time.
Consider `CC(C)OP(=O)(CP(=O)(OC(C)C)OC(C)C)OC(C)C`, for which the Potency entry in test [1], in test [2], in test [3], in test [4] and in test [5] was “inactive” throughout.
`CC(=O)c1ccc(O)cc1`: the Potency result in [1], in test [2], in test [3] and in [5] was “inactive” each time.
On to `CCCCCCO`, for which the Potency result in [9], in test [2], in test [3] and in [5] was “inactive” each time.
In the case of `O=C(O)c1ccccc1C(=O)O`, the Potency entry in test [2], in test [3] and in [5] was “inactive” each time. The compound was called inactive in test [6].
With `CCOCC(=O)O`, the Potency entry in test [9], in test [2], in test [3], in test [4], in [5] and in [7] was “inactive” throughout. Also, in test [8], the result was inactive.
Turning to `CC(C)OC(=O)COc1ccc(Cl)cc1Cl`, the Potency in test [9] is 35 µM (active). Moreover, the Potency result in [2], in test [3] and in test [5] was “inactive” each time.
Turning to `COc1ccc(C)cc1N`, the Potency result in test [9], in [2], in test [3] and in [5] was “inactive” each time. In addition, in test [6], the compound was classed as inactive.
Consider `C=CCc1ccc(OC)c(OC)c1`, for which the Potency result in test [9], in test [2], in [3] and in test [5] was “inactive” throughout.
